Reference: PubChem BioAssay (NCI)
“And” between values parts separate entries of the source, which are not always exact repeats. Equal values may be shown once. The panel holds about 83,000 compounds, 20% with a hit somewhere; the sample as a whole holds those more often.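 Testing used 96-well plates and a 48-hour single-concentration exposure. Example: -40 means 40% of the starting cells died.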 A number with no mark means an inactive call. The source made the active and inactive calls. The calls were made as follows: active = growth percent below 10; inactive = the rest.

What was measured:
Assay in all cases: NCI-60 one-dose screen, 48 h (100 = growth as untreated, 0 = no growth, -100 = all killed)
Conditions in all cases: 10 µM unless noted
DU-145 prostate = system: DU-145 prostate
MALME-3M melanoma = system: MALME-3M melanoma
MDA-MB-231 breast = system: MDA-MB-231 breast
RXF 393 renal = system: RXF 393 renal
SF-268 CNS = system: SF-268 CNS
SF-295 CNS = system: SF-295 CNS
SF-539 CNS = system: SF-539 CNS
UACC-257 melanoma = system: UACC-257 melanoma
M14 melanoma = system: M14 melanoma
K-562 leukemia = system: K-562 leukemia

Row | Structure (SMILES) | growth (DU-145 prostate) | growth (MALME-3M melanoma) | growth (MDA-MB-231 breast) | growth (RXF 393 renal) | growth (SF-268 CNS) | growth (SF-295 CNS) | growth (SF-539 CNS) | growth (UACC-257 melanoma) | growth (M14 melanoma) | growth (K-562 leukemia)
1 | O=C(O)c1cc(C(=O)O)cc([N+](=O)[O-])c1 | 116% | 95.2% | 105% | 123% | 111% | 93.4% | 100% | 103% | 99.8% | 
2 | CC12CCC(CC1)C(C)(C)O2 | 110% | 101% | 100% | 117% | 119% | 91% | 103% | 108% | 99.7% | 
3 | COc1cc(C(=O)N/N=C/c2ccc(N(C)C)cc2)cc(OC)c1OC | 0.807% (active) |  | 30.2% | 26.4% | 57.6% | 19.1% | 14.1% | 43.2% | 6.72% (active) | 14%
4 | CC(=O)C(/C=N/C(N)=O)=C(/C)O | 118% | 106% | 96.5% | 114% | 109% | 101% | 103% | 97.3% | 108% | 
5 | CCC(=O)C(CC)c1cccc(OC)c1 (centres undefined) | 114% | 101% | 111% | 107% | 120% | 100% | 115% | 100% | 101% | 
6 | CCN(CC)C(=O)c1cccnc1 | 119% | 104% | 106% | 123% | 108% | 99.8% | 99.8% | 101% | 103% | 
7 | Nc1ccc2[nH]c(-c3ccccc3)cc(=O)c2c1 | 101% | 80.4% | 100% | 89.9% | 90.7% | 93.5% | 88.5% | 79.8% | 70.6% | 
8 | CNC(=O)c1cccnc1 | 116% | 86.8% | 102% | 114% | 103% | 100% | 100% | 92.4% | 104% | 
9 | COc1cc2nc(N3CCC[C@@H](NC(=O)C4COc5ccccc5O4)C3)nc(N)c2cc1OC (some centres undefined) | 107% and 108% | 101% and 109% | 104% and 106% | 105% and 88.6% | 105% and 103% |  | 104% and 101% | 93.5% and 92% | 105% and 101% | 97.1% and 94.1%
10 | C=C1C(=O)O[C@H]2[C@H]1CC/C(COC(=O)NC1CCC(O)CC1)=C\CC[C@@]1(C)O[C@@H]21 (some centres undefined) | 38.7% and 28.8% | 72.6% and 64.5% | 60.8% and 62.4% | 54% and 53.2% | 93.2% and 91.5% | 96.6% and 95.7% | 71.9% and 63.2% | 65.6% and 69.1% | 85.4% and 71.4% | 
11 | CC1=NN(c2ccccc2)C(=O)C1C(=O)c1ccccc1 (centres undefined) | 103% | 97.6% | 97.1% | 140% | 95.4% | 97.7% | 116% | 94.3% | 104% | 
12 | O=C=NC(c1ccccc1)(c1ccccc1)c1ccccc1 | 106% | 95.2% | 97.5% | 129% | 104% | 98% | 110% | 107% | 101% | 
13 | COc1ccc2ccccc2c1/C=N/N1CCCCC1 | 108% |  | 99.4% | 100% |  | 96.4% | 89.5% | 99.7% | 108% | 91.5%
14 | CC(O)Cn1cnc2c1c(=O)n(C)c(=O)n2C (centres undefined) |  | 110% | 95.5% | 99.3% | 103% | 109% | 93.7% | 106% | 104% | 
